The record followed here is PubChem BioAssay.

Measured potencies and affinities stand elsewhere. Inconclusive results are not listed. Values without a mark were called inactive.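 The calls were made as follows, unless noted: active = fitted half-maximal concentration for viability loss no higher than twice the top valid dose, in every repeat run; inconclusive = repeat runs disagree, flat partial loss, or poor curve fit; inactive = the rest.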

One experiment can be described thus: RMG-1 ovarian cancer cell viability loss – cherry-pick, dose response (AID 687029;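 active = signal drop whose fitted half-maximal concentration is at most twice the top valid dose, in every test run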;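 also: cells exposed to compound for 96 hours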). Particulars: RMG-1 viability, CellTiterGlo ATP luminescence, 96 h; series mostly up to 35 µM; activity change, negative = inhibition: at the top concentration. On the technique in general: ATP-based viability assays read luminescence as a measure of living cells.
In the case of `O=C(Nc1cccc(NC(=O)c2ccccc2Cl)c1)c1ccc([N+](=O)[O-])o1`, the “activity change, negative = inhibition” value was 34.4%.

As for `O=C(Nc1ccc(F)cc1)c1nc(S(=O)(=O)Cc2ccccc2)ncc1Cl`, the “activity change, negative = inhibition” value is 9.93%.

For `Cc1ccc(-c2cn3cc(C)ccc3n2)cc1`, the “activity change, negative = inhibition” value was 46.6%.

With `COC(=O)C12OCC34C(CC5C(C)=C(O)C(=O)CC5(C)C3C(O)C1O)OC(=O)C(OC(=O)C=C(C)C)C24` (stereo not given), the “activity change, negative = inhibition” value is 17.2%.

`CCCN(CCC)Cc1c(C(=O)N/N=C/C(C)=C\c2ccco2)nnn1-c1nonc1N`: the “activity change, negative = inhibition” value was 13.6%.

Take `O=C1C=CC(=C(c2ccc(O)cc2)c2ccc(O)cc2)C=C1`: the “activity change, negative = inhibition” value is 8.66%.

As for `Cc1ccc2c(c1C)-c1c(ccc(C)c1C)C(=O)C2=O`, the “activity change, negative = inhibition” value was 25.5%.

Regarding `O=C(Nc1cccc(Cl)c1)Nc1csc([N+](=O)[O-])c1`, the “activity change, negative = inhibition” value was 14.2%.

As to `CCCCn1nc(C(=O)Nc2cc(C(F)(F)F)ccc2N2CCOCC2)ccc1=O`, the “activity change, negative = inhibition” value is 19.3%.

For the compound `O=C(O)c1cccc(N/N=C/c2cccs2)c1`, the “activity change, negative = inhibition” value was 23.9%.

As for `CCCCn1cnc2c(c(-c3ccccc3)c(-c3ccccc3)n2Cc2ccco2)c1=N`, the “activity change, negative = inhibition” value is 26%.

Take `Cc1ccc(S(=O)(=O)Nc2ccc3c(c2)C(=O)N([C@H](C)CO)C[C@H](C)[C@@H](CN(C)S(=O)(=O)c2ccc(C)cc2)OCCCC[C@H](C)O3)cc1`: the “activity change, negative = inhibition” value is 26.2%.

As to `COc1ccc(NC(=O)C(Sc2nnc(-c3ccncc3)n2-c2ccccc2C)c2ccccc2)cc1Cl` (stereo not given), the “activity change, negative = inhibition” value was 29.8%.

In the case of `O=C(OCC(=O)N1CCN(C(=O)c2ccco2)CC1)c1cccc(S(=O)(=O)N2CCc3ccccc32)c1`, the “activity change, negative = inhibition” value was 44.2%.

On to `CCc1ccc2[nH]c3nc(N/N=C/c4ccc(O)cc4O)nnc3c2c1`, for which the “activity change, negative = inhibition” value was 38.1%.

For the compound `COc1ccc(-c2ccc3c(c2)[C@H]2[C@H](CCN2S(=O)(=O)c2ccc(OC)cc2)[C@H](CO)N3C)cc1`, the “activity change, negative = inhibition” value was 19.1% [at 30 µM].

In the case of `CCN(c1nc(N)c(C(=O)N=C(N)N)nc1Cl)C(C)C`, the “activity change, negative = inhibition” value is 54.1%.

`C=C(C)C(=O)OC1(C(F)(F)F)Oc2cc(C)ccc2NC1=O` (stereo not given): the “activity change, negative = inhibition” value is 20.3%.

Take `O=C1/C(=C\c2ccc(Cl)c(Cl)c2)CN(C(=O)CCN2CCOCC2)C/C1=C/c1ccc(Cl)c(Cl)c1`: the “activity change, negative = inhibition” value is 12.5%.

Take `Nc1ncnc2c(C3OC(CO)C(O)C3O)scc12` (stereo not given): the “activity change, negative = inhibition” value is 20.6%.

As for `COc1nn(-c2ccccc2)c(=O)c(Cl)c1Cl`, the “activity change, negative = inhibition” value is 37.5%.

Turning to `O=C(Nc1ccc(Cl)cc1)Nc1ccc(N2CCCC2)c(S(=O)(=O)Nc2ccccc2Cl)c1`, the “activity change, negative = inhibition” value is 17.9%.

For the compound `O=C(NC1CCCCC1)C(c1cccs1)N(C(=O)Cc1c[nH]c2ccccc12)c1ccc(F)cc1` (stereo not given), the “activity change, negative = inhibition” value is 16.9%.

With `COc1ccc(C(=O)c2cc([N+](=O)[O-])ccc2N2CCOCC2)cc1`, the “activity change, negative = inhibition” value was 29%.

`Cc1ccc(NC(=O)c2ccc([N+](=O)[O-])s2)cc1S(=O)(=O)N1CCOCC1`: the “activity change, negative = inhibition” value was 11.3%.

`C=CCC[C@H](Cc1ccc(F)cc1)C(=O)OC[C@H](Cc1c[nH]c2ccccc12)NC(=O)[C@H](CC=C)CC(=O)N(CCO)Cc1ccccc1`: the “activity change, negative = inhibition” value was -4.72%.

For the compound `COc1ccccc1N1CCN(Cc2cc(Br)c(O)c3ncccc23)CC1`, the “activity change, negative = inhibition” value was 36.6%.

For `C=C1C(=O)[C@]23C[C@H]1CC[C@H]2[C@]1(C)[C@@H](OC(C)=O)CC[C@@](C)(C(=O)OC)[C@H]1C[C@@H]3OC(C)=O`, the “activity change, negative = inhibition” value is 17.5%.

On to `O=C(Nc1cccc(F)c1)N1CCCCN2[C@@H](CO)[C@H](c3ccc(C#Cc4ccccc4)cc3)[C@@H]2C1`, for which the “activity change, negative = inhibition” value was 22.1%.

For `C#CCN(C[C@H]1[C@H](OC(=O)Nc2c(C)noc2C)[C@H](OC(=O)Nc2c(C)noc2C)C[C@@H](C(=O)OC)[C@H]1C(=O)OC)S(=O)(=O)c1ccc(C)cc1`, the “activity change, negative = inhibition” value was 15.2%.

For `O=C(CCCN1C(=O)/C(=C/c2ccccc2OC(F)F)SC1=S)Nc1cccnc1`, the “activity change, negative = inhibition” value was 7.38%.

With `C[C@@H](NC(=O)c1nc[nH]c1C(=O)N[C@@H](Cc1ccccc1)C(=O)OC(C)(C)C)c1ccccc1`, the “activity change, negative = inhibition” value is 17.7%.

Regarding `O=C(Nc1ccc([N+](=O)[O-])cn1)c1cc(-c2cccc(Br)c2)nc2ccccc12`, the “activity change, negative = inhibition” value was 34.5%.

In the case of `N#Cc1ccc(NC(=O)COC(=O)C2CCC2)cc1`, the “activity change, negative = inhibition” value was 24.3%.

On to `COc1ccc(O)c(/C=N/NC(=O)c2ccc(N3CCCC3=O)cc2)c1`, for which the “activity change, negative = inhibition” value is -0.31%.

As for `O=C(Nc1nc(-c2cccs2)c(-c2cccs2)s1)C1(c2ccccc2)CC1`, the “activity change, negative = inhibition” value is 15.6%.

For `C=C1C(=O)O[C@@H]2[C@H]1CC[C@H](C)[C@]1(O)CCC(=O)[C@@]21C`, the “activity change, negative = inhibition” value was 7.91%.

For `CC(C)OCCCNC(=O)c1cccc(NC(=O)c2ccccc2)c1`, the “activity change, negative = inhibition” value is 31.1% [at 16 µM].

For `COc1cccc(/C=C2\SC(=S)N(CCC(=O)NCCc3ccc(O)cc3)C2=O)c1`, the “activity change, negative = inhibition” value is 12.3%.

In the case of `NC(=O)[C@H]1CC2(CC(c3cccc(NC(=O)COc4ccc(Cl)cc4)c3)=NO2)CN1C(=O)C(c1ccccc1)c1ccccc1` (stereo not given in full), the “activity change, negative = inhibition” value is -8.69%.

The nature of the next experiment: IOSE-T80 viability loss, PAX8-independent line – cell-based, cherry-pick, selectivity assay for PAX8 inhibitor project, dose response (AID 687032).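 Also: cells exposed to compound for 96 h before reading; 0% = neutral control wells and -100% = 2 µM mitoxantrone kill.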 Particulars: CellTiterGlo ATP luminescence, 96 h; series mostly up to 35 µM; activity change, negative = viability loss: at the top concentration.
Turning to `O=C(Nc1cccc(NC(=O)c2ccccc2Cl)c1)c1ccc([N+](=O)[O-])o1`, the “activity change, negative = viability loss” value is 6.88%.

Consider `O=C(Nc1ccc(F)cc1)c1nc(S(=O)(=O)Cc2ccccc2)ncc1Cl`, for which the “activity change, negative = viability loss” value is 5.74%.

On to `Cc1ccc(-c2cn3cc(C)ccc3n2)cc1`, for which the “activity change, negative = viability loss” value was 25.8%.

Take `COC(=O)C12OCC34C(CC5C(C)=C(O)C(=O)CC5(C)C3C(O)C1O)OC(=O)C(OC(=O)C=C(C)C)C24` (stereo not given): the “activity change, negative = viability loss” value is 5.14%.

As to `CCCN(CCC)Cc1c(C(=O)N/N=C/C(C)=C\c2ccco2)nnn1-c1nonc1N`, the “activity change, negative = viability loss” value is 1.56%.

`O=C1C=CC(=C(c2ccc(O)cc2)c2ccc(O)cc2)C=C1`: the “activity change, negative = viability loss” value was 9.43%.

Consider `Cc1ccc2c(c1C)-c1c(ccc(C)c1C)C(=O)C2=O`, for which the “activity change, negative = viability loss” value was 6.31%.

As for `O=C(Nc1cccc(Cl)c1)Nc1csc([N+](=O)[O-])c1`, the “activity change, negative = viability loss” value is -2.51%.

As for `CCCCn1nc(C(=O)Nc2cc(C(F)(F)F)ccc2N2CCOCC2)ccc1=O`, the “activity change, negative = viability loss” value is 3.41%.

Take `O=C(O)c1cccc(N/N=C/c2cccs2)c1`: the “activity change, negative = viability loss” value is -1.3%.

Regarding `CCCCn1cnc2c(c(-c3ccccc3)c(-c3ccccc3)n2Cc2ccco2)c1=N`, the “activity change, negative = viability loss” value was 24.8%.

For the compound `Cc1ccc(S(=O)(=O)Nc2ccc3c(c2)C(=O)N([C@H](C)CO)C[C@H](C)[C@@H](CN(C)S(=O)(=O)c2ccc(C)cc2)OCCCC[C@H](C)O3)cc1`, the “activity change, negative = viability loss” value is 18.5%.

For the compound `COc1ccc(NC(=O)C(Sc2nnc(-c3ccncc3)n2-c2ccccc2C)c2ccccc2)cc1Cl` (stereo not given), the “activity change, negative = viability loss” value was 12.4%.

With `O=C(OCC(=O)N1CCN(C(=O)c2ccco2)CC1)c1cccc(S(=O)(=O)N2CCc3ccccc32)c1`, the “activity change, negative = viability loss” value is 22.2%.

For `CCc1ccc2[nH]c3nc(N/N=C/c4ccc(O)cc4O)nnc3c2c1`, the “activity change, negative = viability loss” value is 13.3%.

`COc1ccc(-c2ccc3c(c2)[C@H]2[C@H](CCN2S(=O)(=O)c2ccc(OC)cc2)[C@H](CO)N3C)cc1`: the “activity change, negative = viability loss” value was 7.26% [at 30 µM].

`CCN(c1nc(N)c(C(=O)N=C(N)N)nc1Cl)C(C)C`: the “activity change, negative = viability loss” value is 13.1%.

As for `C=C(C)C(=O)OC1(C(F)(F)F)Oc2cc(C)ccc2NC1=O` (stereo not given), the “activity change, negative = viability loss” value is -0.497%.

Consider `O=C1/C(=C\c2ccc(Cl)c(Cl)c2)CN(C(=O)CCN2CCOCC2)C/C1=C/c1ccc(Cl)c(Cl)c1`, for which the “activity change, negative = viability loss” value is 12.6%.

On to `Nc1ncnc2c(C3OC(CO)C(O)C3O)scc12` (stereo not given), for which the “activity change, negative = viability loss” value is 6.34%.

With `COc1nn(-c2ccccc2)c(=O)c(Cl)c1Cl`, the “activity change, negative = viability loss” value is -1.81%.

On to `O=C(Nc1ccc(Cl)cc1)Nc1ccc(N2CCCC2)c(S(=O)(=O)Nc2ccccc2Cl)c1`, for which the “activity change, negative = viability loss” value was 9.46%.

Regarding `O=C(NC1CCCCC1)C(c1cccs1)N(C(=O)Cc1c[nH]c2ccccc12)c1ccc(F)cc1` (stereo not given), the “activity change, negative = viability loss” value was 5.84%.

As for `COc1ccc(C(=O)c2cc([N+](=O)[O-])ccc2N2CCOCC2)cc1`, the “activity change, negative = viability loss” value was 4.07%.

Turning to `Cc1ccc(NC(=O)c2ccc([N+](=O)[O-])s2)cc1S(=O)(=O)N1CCOCC1`, the “activity change, negative = viability loss” value is 6.27%.

Regarding `C=CCC[C@H](Cc1ccc(F)cc1)C(=O)OC[C@H](Cc1c[nH]c2ccccc12)NC(=O)[C@H](CC=C)CC(=O)N(CCO)Cc1ccccc1`, the “activity change, negative = viability loss” value is -6.4%.

For the compound `COc1ccccc1N1CCN(Cc2cc(Br)c(O)c3ncccc23)CC1`, the “activity change, negative = viability loss” value was 14.2%.

As for `C=C1C(=O)[C@]23C[C@H]1CC[C@H]2[C@]1(C)[C@@H](OC(C)=O)CC[C@@](C)(C(=O)OC)[C@H]1C[C@@H]3OC(C)=O`, the “activity change, negative = viability loss” value is 4.24%.

Regarding `O=C(Nc1cccc(F)c1)N1CCCCN2[C@@H](CO)[C@H](c3ccc(C#Cc4ccccc4)cc3)[C@@H]2C1`, the “activity change, negative = viability loss” value is 12.2%.

As for `C#CCN(C[C@H]1[C@H](OC(=O)Nc2c(C)noc2C)[C@H](OC(=O)Nc2c(C)noc2C)C[C@@H](C(=O)OC)[C@H]1C(=O)OC)S(=O)(=O)c1ccc(C)cc1`, the “activity change, negative = viability loss” value is 7.17%.

In the case of `O=C(CCCN1C(=O)/C(=C/c2ccccc2OC(F)F)SC1=S)Nc1cccnc1`, the “activity change, negative = viability loss” value is -0.498%.

Consider `C[C@@H](NC(=O)c1nc[nH]c1C(=O)N[C@@H](Cc1ccccc1)C(=O)OC(C)(C)C)c1ccccc1`, for which the “activity change, negative = viability loss” value is 2.11%.

Consider `O=C(Nc1ccc([N+](=O)[O-])cn1)c1cc(-c2cccc(Br)c2)nc2ccccc12`, for which the “activity change, negative = viability loss” value was 12.6%.

With `N#Cc1ccc(NC(=O)COC(=O)C2CCC2)cc1`, the “activity change, negative = viability loss” value was 4.28%.

Regarding `COc1ccc(O)c(/C=N/NC(=O)c2ccc(N3CCCC3=O)cc2)c1`, the “activity change, negative = viability loss” value was -1.23%.

On to `O=C(Nc1nc(-c2cccs2)c(-c2cccs2)s1)C1(c2ccccc2)CC1`, for which the “activity change, negative = viability loss” value was 3.63%.

As for `C=C1C(=O)O[C@@H]2[C@H]1CC[C@H](C)[C@]1(O)CCC(=O)[C@@]21C`, the “activity change, negative = viability loss” value was 9.59%.

As to `CC(C)OCCCNC(=O)c1cccc(NC(=O)c2ccccc2)c1`, the “activity change, negative = viability loss” value is 7.73%.

In the case of `COc1cccc(/C=C2\SC(=S)N(CCC(=O)NCCc3ccc(O)cc3)C2=O)c1`, the “activity change, negative = viability loss” value was 2.45%.

With `NC(=O)[C@H]1CC2(CC(c3cccc(NC(=O)COc4ccc(Cl)cc4)c3)=NO2)CN1C(=O)C(c1ccccc1)c1ccccc1` (stereo not given in full), the “activity change, negative = viability loss” value is -8.08%.
